In PubChem BioAssay one finds composite z-score and z-score data, which are given here for six compounds.

Assay [1] relates to Plasmodium falciparum Sir2 (PF13_0152, Sir2A). As to the kind of experiment: Plasmodium falciparum Sir2A binding compounds – biochemical, small-molecule microarray, 635 nm fluorescence, primary screen (AID 1098).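 Note: score merges spot fluorescence intensity with its signal-to-noise ratio.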 Conditions: fluorescence 635 nm, higher = more signal.
The nature of assay [2]: probe aDKK1 binding to arrayed compounds – biochemical, biotinylated probe, 635/667 nm fluorescence, primary screen (AID 1099).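 Note: score merges 667nm spot fluorescence with signal to noise across triplicate slides.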 The settings on record: small-molecule microarray, higher = more signal.
The nature of assay [3]: probe aCHRDL2 binding to arrayed compounds – biochemical, biotinylated probe, 635/667 nm fluorescence, primary screen (AID 1100). Conditions: small-molecule microarray, higher = more signal.
A short description of assay [4]: change in splice reporter luminescence, either direction, cell-based, HEK293, spliceosome inhibition project, primary screen (AID 1101).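 Note: HEK293 cells carrying a splicing-competent luciferase reporter gene; test concentration not given here.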 Conditions: HEK293 splicing luciferase reporter, 24 h, higher = more signal, called active from +8 up or from −8 down. For orientation: Reporter assays use an easily measured gene product as a stand-in for the process of interest.

For assay [5], the target named is Fibroblast growth factor 10 (Homo sapiens) (UniProt O15520). Kind of assay: compounds binding fibroblast growth factor 10 – biochemical, small-molecule microarray, 635 nm fluorescence, primary screen (AID 1102). Conditions: FGF10 binding, fluorescence 635 nm, higher = more signal.
Fibroblast growth factor 10 (Homo sapiens), sequence (O15520 whole entry, looked up): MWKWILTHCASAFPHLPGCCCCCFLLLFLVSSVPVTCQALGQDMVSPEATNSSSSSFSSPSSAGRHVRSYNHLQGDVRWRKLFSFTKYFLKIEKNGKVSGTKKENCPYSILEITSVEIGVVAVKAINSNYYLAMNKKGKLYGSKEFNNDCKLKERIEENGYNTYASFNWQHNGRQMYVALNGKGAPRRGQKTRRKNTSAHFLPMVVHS
The test system of assay [6] is glycogen synthase kinase-3 (GSK3A per assay name; protocol says GSK3B). Kind of assay: compounds binding glycogen synthase kinase-3 – biochemical, small-molecule microarray, 635 nm fluorescence, GSK3A, primary screen (AID 1103). Note: the record names both GSK3A and GSK3B. Conditions: fluorescence 635 nm, higher = more signal.
The target of assay [7] is Epidermal growth factor receptor (Homo sapiens) (UniProt P00533). Kind of assay: compounds binding epidermal growth factor receptor – biochemical, small-molecule microarray, 635 nm fluorescence, primary screen (AID 1104).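 Note: score merges 667 nm emission intensity with spot signal to noise over triplicate slides.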 The settings on record: EGFR binding, higher = more signal.
Epidermal growth factor receptor (Homo sapiens), sequence (P00533 whole entry, looked up): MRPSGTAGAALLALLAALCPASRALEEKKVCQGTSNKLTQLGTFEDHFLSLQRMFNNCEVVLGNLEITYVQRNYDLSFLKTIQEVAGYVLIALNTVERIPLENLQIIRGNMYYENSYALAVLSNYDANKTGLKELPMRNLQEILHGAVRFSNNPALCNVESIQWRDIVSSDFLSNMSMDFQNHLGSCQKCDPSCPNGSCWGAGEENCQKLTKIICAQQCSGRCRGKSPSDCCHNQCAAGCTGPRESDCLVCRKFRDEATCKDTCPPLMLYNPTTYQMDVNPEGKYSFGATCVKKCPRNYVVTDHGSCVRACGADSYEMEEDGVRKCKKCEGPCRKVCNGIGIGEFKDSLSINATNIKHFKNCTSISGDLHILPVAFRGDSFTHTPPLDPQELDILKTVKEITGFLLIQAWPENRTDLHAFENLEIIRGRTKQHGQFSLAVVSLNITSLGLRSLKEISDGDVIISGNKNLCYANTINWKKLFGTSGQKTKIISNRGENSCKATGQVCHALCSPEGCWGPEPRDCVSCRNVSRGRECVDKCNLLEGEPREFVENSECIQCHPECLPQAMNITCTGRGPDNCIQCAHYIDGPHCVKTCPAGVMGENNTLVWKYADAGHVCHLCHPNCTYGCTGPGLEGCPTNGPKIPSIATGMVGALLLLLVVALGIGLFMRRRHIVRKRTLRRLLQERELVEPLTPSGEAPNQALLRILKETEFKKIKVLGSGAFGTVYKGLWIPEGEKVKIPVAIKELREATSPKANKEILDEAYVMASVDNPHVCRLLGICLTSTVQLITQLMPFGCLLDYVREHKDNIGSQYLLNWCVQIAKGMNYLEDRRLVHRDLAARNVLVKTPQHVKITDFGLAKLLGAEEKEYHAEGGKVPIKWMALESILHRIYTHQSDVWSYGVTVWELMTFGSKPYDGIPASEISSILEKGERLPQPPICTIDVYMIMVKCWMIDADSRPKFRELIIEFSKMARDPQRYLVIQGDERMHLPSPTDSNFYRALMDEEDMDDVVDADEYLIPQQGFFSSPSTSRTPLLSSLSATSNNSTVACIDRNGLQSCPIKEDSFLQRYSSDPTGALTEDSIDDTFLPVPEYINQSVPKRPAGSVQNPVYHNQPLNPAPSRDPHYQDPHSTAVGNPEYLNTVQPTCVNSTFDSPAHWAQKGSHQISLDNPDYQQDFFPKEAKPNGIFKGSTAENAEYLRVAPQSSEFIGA
Assay [8] addresses Follistatin-related protein 3 (Homo sapiens) (UniProt O95633). Kind of assay: compounds binding follistatin-related protein 3 – biochemical, small-molecule microarray, 635 nm fluorescence, primary screen (AID 1105).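 Note: score merges emission near 667 nm and signal to noise per printed spot across three slides.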 The settings on record: FSTL3 binding, higher = more signal.
For assay [9], the target named is Dickkopf-related protein 1 (Homo sapiens) (UniProt O94907). As to the kind of experiment: small molecules binding DKK1 protein – biochemical, small-molecule microarray, 635 nm fluorescence scan, primary screen (AID 1106).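 Note: score merges emission near 667 nm with signal to noise over three replicate slides.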 The settings on record: higher = more signal.
Dickkopf-related protein 1 (Homo sapiens), sequence (O94907 whole entry, looked up): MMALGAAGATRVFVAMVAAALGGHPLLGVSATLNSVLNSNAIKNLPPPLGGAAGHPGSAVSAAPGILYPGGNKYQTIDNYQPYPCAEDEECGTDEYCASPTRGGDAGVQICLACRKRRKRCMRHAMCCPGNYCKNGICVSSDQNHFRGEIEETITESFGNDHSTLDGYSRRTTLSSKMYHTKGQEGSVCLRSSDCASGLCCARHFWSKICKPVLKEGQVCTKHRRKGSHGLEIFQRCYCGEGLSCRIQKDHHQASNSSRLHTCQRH
Assay [10] relates to Inhibin beta A chain (activin A). As to the kind of experiment: small molecules binding activin A – biochemical, small-molecule microarray, 635 nm fluorescence scan, primary screen (AID 1107).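 Note: mouse activin A protein probed at 4.33 µg/mL on printed slides; score merges bound-protein fluorescence near 667 nm with spot signal-to-noise.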 Conditions: INHBA, higher = more signal.
Assay [11] relates to Human papillomavirus type 1a protein E7 (residues 44-93). Kind of assay: small molecules binding HPV E7 44-93 – biochemical, small-molecule microarray, residues 44-93, 635 nm fluorescence, primary screen (AID 1108).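 Note: E7 fragment applied at 1 µg/mL in TBST for 1 h at 4 C; score combines spot fluorescence with its signal to noise ratio.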 The settings on record: fluorescence 635 nm, higher = more signal.
Assay [12] in a line: hepatitis C replication reporter changes, two-sided – Huh7 cells, luciferase reporter, HCV replication inhibitor project, primary screen (AID 1109).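 Note: huh7 hepatoma cells harbouring a luciferase neomycin HCV replicon reporter; luciferase luminescence as measure of HCV replicon replication; test concentration not given here.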 Conditions: Huh7 HCV replicon luciferase reporter, 48 h; higher = more signal.
Assay [13] addresses Left-right determination factor 2 (Homo sapiens) (UniProt O00292). Kind of assay: small molecules binding LEFTY2 protein – biochemical, small-molecule microarray, 635 nm fluorescence scan, primary screen (AID 1110). The settings on record: higher = more signal.
Assay [14] has as its target Calmodulin-1 (Homo sapiens) (UniProt P0DP23). As to the kind of experiment: small molecules binding calmodulin-1 with EGTA – biochemical, small-molecule microarray, Cy5-labelled CALM1, profiling panel (AID 1111).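 Note: labelled calmodulin applied in Tris saline Tween buffer holding calcium plus EGTA and DTT.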 The settings on record: Cy5-CALM1 binding fluorescence, higher = more signal.
The target is the same in assay [15]. As to the kind of experiment: small molecules binding Ca-loaded calmodulin-1 – biochemical, small-molecule microarray, Cy5-labelled CALM1, plus calcium, artefact control for SMM control-protein annotation, profiling panel (AID 1112).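 Note: score merges spot fluorescence with signal to noise from triplicate slides.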 Conditions: Cy5-CALM1 binding fluorescence, higher = more signal.
Assay [16] is described as follows: probe aWnt5a binding to arrayed compounds – biochemical, biotinylated probe, 635/667 nm fluorescence, primary screen (AID 1113).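 Note: score merges 667 nm fluorescence intensity with signal-to-noise per printed feature.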 Conditions: small-molecule microarray, higher = more signal.
Assay [17] in a line: probe aShh binding to arrayed compounds – biochemical, biotinylated probe, 635/667 nm fluorescence, primary screen (AID 1114).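 Note: probe is biotin-labelled aShh protein from a stem cell growth factor screen; measures binding of labelled protein to compounds printed on the slide; score merges feature fluorescence at 667 nm with signal-to-noise.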 The settings on record: small-molecule microarray, higher = more signal.
Assay [18] in a line: probe aNog binding to arrayed compounds – biochemical, biotinylated probe, 635/667 nm fluorescence, primary screen (AID 1115).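 Note: probe is biotinylated aNog protein used at 0.15 µg/mL for 1 h at 4 C; z-score combines 667 nm fluorescence of each spot with its signal to noise.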 Conditions: small-molecule microarray, higher = more signal.
Assay [19] deals with Torsin-1A-interacting protein 1 (Homo sapiens) (UniProt Q5JTV8). Kind of assay: compound microarray binding of lysate hLAP1 – cell lysate, small-molecule microarray, COS7 lysate, 635/667 nm fluorescence, primary screen (AID 1116). Conditions: 635 nm fluorescence, higher = more signal.
Torsin-1A-interacting protein 1 (Homo sapiens), sequence (Q5JTV8 whole entry, looked up): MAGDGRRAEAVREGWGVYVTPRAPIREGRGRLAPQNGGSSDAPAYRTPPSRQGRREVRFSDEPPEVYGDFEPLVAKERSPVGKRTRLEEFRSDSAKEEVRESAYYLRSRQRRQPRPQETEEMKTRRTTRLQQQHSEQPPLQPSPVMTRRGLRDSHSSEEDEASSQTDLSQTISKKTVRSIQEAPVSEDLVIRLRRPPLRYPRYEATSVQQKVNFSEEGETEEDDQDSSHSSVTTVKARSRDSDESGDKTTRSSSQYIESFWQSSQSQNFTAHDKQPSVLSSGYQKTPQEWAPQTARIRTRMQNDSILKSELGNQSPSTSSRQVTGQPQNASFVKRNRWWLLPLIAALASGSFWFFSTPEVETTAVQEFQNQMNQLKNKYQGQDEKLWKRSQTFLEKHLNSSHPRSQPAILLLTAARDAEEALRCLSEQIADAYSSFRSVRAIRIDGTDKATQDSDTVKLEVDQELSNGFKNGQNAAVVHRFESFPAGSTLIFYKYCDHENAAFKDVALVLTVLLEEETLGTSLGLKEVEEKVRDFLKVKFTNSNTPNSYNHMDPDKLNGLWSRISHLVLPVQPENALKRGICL
For assay [20], the target named is Alpha-bungarotoxin (Bungarus multicinctus) (UniProt P60615). Kind of assay: compounds binding labelled alpha-BTX control protein – biochemical, small-molecule microarray, Alexa647 label, 635/667 nm fluorescence, artefact control for SMM control protein annotation, profiling panel (AID 1117). The settings on record: alpha-BTX-A647 binding fluorescence, higher = more signal.
Alpha-bungarotoxin (Bungarus multicinctus), sequence (P60615 whole entry, looked up): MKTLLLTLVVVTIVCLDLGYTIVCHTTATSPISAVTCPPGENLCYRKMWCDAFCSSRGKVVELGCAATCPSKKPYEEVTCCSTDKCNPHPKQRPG

Activity calls are given as the source filed them.

Follistatin-related protein 3 (Homo sapiens), sequence (O95633 whole entry, looked up): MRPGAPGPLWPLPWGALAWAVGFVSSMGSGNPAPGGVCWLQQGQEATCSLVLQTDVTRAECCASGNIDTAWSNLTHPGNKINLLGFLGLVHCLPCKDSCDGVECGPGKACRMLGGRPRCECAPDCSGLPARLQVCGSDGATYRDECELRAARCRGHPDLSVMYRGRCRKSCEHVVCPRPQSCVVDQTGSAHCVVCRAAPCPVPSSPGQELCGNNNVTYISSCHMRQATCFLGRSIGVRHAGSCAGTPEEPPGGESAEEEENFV
Left-right determination factor 2 (Homo sapiens), sequence (O00292 whole entry, looked up): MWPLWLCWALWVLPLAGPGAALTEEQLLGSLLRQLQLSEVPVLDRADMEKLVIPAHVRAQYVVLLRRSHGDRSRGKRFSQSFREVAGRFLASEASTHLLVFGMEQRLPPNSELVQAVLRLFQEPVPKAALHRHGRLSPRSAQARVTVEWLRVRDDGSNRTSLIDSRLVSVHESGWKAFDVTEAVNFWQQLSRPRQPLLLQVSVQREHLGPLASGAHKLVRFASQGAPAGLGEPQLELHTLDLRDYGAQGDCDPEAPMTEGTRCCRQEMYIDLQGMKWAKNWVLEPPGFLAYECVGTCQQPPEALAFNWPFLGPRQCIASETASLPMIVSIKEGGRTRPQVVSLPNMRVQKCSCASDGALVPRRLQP

Turning to `C=C(CCCC)/C(=C/C[C@@H](OC(=O)c1ccncc1)c1ccc(CO)o1)c1cc(C(=O)OC)ccc1OC`, the composite z-score is 1.5 in assay [1]; 0.0296 in assay [2]; -0.363 in assay [3]; 0.833 in assay [5]; 1.31 in assay [6]; 0.669 in [7]. The composite z-score in assay [8] was 1.03; in assay [9], 0.744; in assay [10], 0.775; in [11], 0.277; in assay [13], 1.02; in [14], 1.19. Besides, the composite z-score in [15] was -0.759; in assay [16], -0.0445; in assay [17], -0.0011; in [18], -0.216; in [19], 0.774; in [20], 1.59. Further, the z-score is 0.674 (inactive) in assay [4] and -1.73 in [12].
Take `CN1C(=O)C2C=CC(C(O)c3ccccc3)N(NC(=O)OC(C)(C)C)C2C1=O` (stereo not given): the composite z-score in assay [1] is 0.782; in assay [2] it was 0.153; in assay [3], 0.455; in [5] it was 0.35; in assay [6], 0.459; in assay [7], -0.043. Further, the composite z-score in assay [8] is -0.0889; in assay [9] it was -0.237; in [10], 0.375; in assay [11] it was 1.32; in assay [13], -0.474; in [14] it was 0.347. Besides, the composite z-score in assay [15] was -0.197; in assay [16], -0.1; in [17], -0.221; in [18] it was 0.401; in assay [19], 0.452; in [20] it was 0.966. Also, the z-score in assay [4] was 1.54 (inactive); in assay [12], 0.316.
In the case of `C=C(CCCC)C(=O)CC[C@@H](OC(=O)c1ccccc1-c1ccccc1C(=O)O)c1ccc(CO)o1`, the composite z-score is 0.628 in assay [1]; -0.0075 in assay [2]; -0.301 in assay [3]; 1.22 in [5]; 1.1 in assay [6]; -0.183 in assay [7]. In addition, the composite z-score in [8] is 0.818; in assay [9], 1.03; in assay [10] it was 1.01; in assay [11] it was 0.776; in [13] it was 0.584; in [14] it was -0.213. Besides, the composite z-score in [15] was -0.483; in [16], -0.0478; in assay [17] it was 0.108; in [18] it was -0.266; in assay [19], 1.23; in [20], -0.146. Also, the results for the z-score in [4] and in assay [12] were 0.716 (inactive) and -0.705, respectively.
`C=C(CCCC)/C(=C/C[C@H](OC(C)=O)c1ccc(CO)o1)c1cc(C(=O)OC)ccc1OC`: the composite z-score is 1.43 in assay [1]; -0.0797 in assay [2]; -0.438 in [3]; 1.25 in assay [5]; 0.469 in assay [6]; -0.102 in assay [7]. In addition, the composite z-score was 1.25 in assay [8]; 0.291 in [9]; 0.638 in assay [10]; 1.4 in assay [11]; 0.305 in assay [13]; 0.184 in assay [14]. For the same compound, the composite z-score is -0.592 in assay [15]; -0.101 in assay [16]; 0.0639 in assay [17]; 0.116 in assay [18]; 0.599 in assay [19]; 1.44 in assay [20]. Besides, the values for the z-score in assay [4] and in [12] were -0.27 (inactive) and -1.58, respectively.
Consider `Cn1c2c(c3ccccc31)C(=O)C1NC2C=CC1(C)C(=O)OCc1ccccc1` (stereo not given), for which the composite z-score in assay [1] is 1.15; in assay [2], 0.347; in [3], 1.26; in assay [5], -0.667; in assay [6], -0.788; in assay [7], -1.57. For the same compound, the composite z-score in assay [8] is -1.58; in assay [9] it was -2.53; in assay [10], 0.674; in assay [11], -0.369; in assay [13], -1.71; in assay [14] it was 0.682. The composite z-score is 1.13 in assay [15]; -0.0887 in [16]; 0.123 in assay [17]; 0.771 in assay [18]; 1.38 in [19]; 1.92 in assay [20]. For the same compound, the z-score in assay [4] was 0.167 (inactive); in assay [12], -0.836.
Consider `COc1cc(NN2C(C(O)c3ccccc3)C=CC3C(=O)N(c4ccccc4)C(=O)C32)cc(OC)c1OC` (stereo not given), for which the composite z-score in [1] turned out to be 1.53; in assay [2], 0.256; in assay [3] it was 0.862; in assay [5] it was 1.28; in [6], 1.14; in assay [7], 0.257. Further, the composite z-score is 1.47 in assay [8]; 0.0142 in assay [9]; 0.706 in assay [10]; 1.49 in assay [11]; 0.265 in assay [13]; 1.36 in assay [14]. Further, the composite z-score is -0.356 in assay [15]; 0.216 in [16]; 0.302 in [17]; 0.539 in [18]; 0.804 in assay [19]; 0.585 in assay [20]. Moreover, the z-score in [4] is -0.412 (inactive); in assay [12], -1.28.
